The target of one test is Albumin (Bos taurus) (UniProt P02769). The experiment in a line: bovine serum albumin binders on microarray, profiling panel, artefact control for SMM control protein annotation, biochemical, small-molecule microarray, Alexa647 label, 635/667 nm fluorescence (AID 1118).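 Also: score merges 667 nm emission intensity and signal-to-noise per printed compound spot.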 The following applies: BSA-A647 binding, fluorescence 635 nm, higher = more signal.
Test [1] can be described thus: small-molecule microarray binders of probe aXIP, primary screen, biochemical, NeuroSMM set, 635/667 nm fluorescence (AID 1119).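 Also: probe is the protein aXip251-270 applied at 1 µg/mL to compound-printed slides; binding of probe to printed compounds measured as 667 nm fluorescence plus signal to noise.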 The following applies: higher = more signal, called active from +8 up or from −8 down.
Test [2] can be described thus: small-molecule binders of probe aNOTCH3, primary screen, biochemical, small-molecule microarray, 635/667 nm fluorescence (AID 1120).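 Also: probe is a biotin-tagged antibody raised against NOTCH3 rather than NOTCH3 protein; score merges spot fluorescence near 667 nm with spot signal to noise.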 The following applies: higher = more signal.
Test [3] in a line: small-molecule binders of probe aNOTCH2, primary screen, biochemical, small-molecule microarray, 635/667 nm fluorescence (AID 1121).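 Also: score merges feature fluorescence read at 667 nm with its signal to noise.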 To be noted: higher = more signal.
The target in test [4] is Carbonic anhydrase 2 (Homo sapiens) (UniProt P00918). The experiment in a line: CAII small-molecule binders, profiling panel, biochemical, small-molecule microarray, Alexa647-labelled CAII (AID 1122). To be noted: CAII-A647 binding fluorescence, higher = more signal.
Test [5] is described as follows: COS7 lysate on small-molecule microarray, probe aHis, 635 nm (AID 1123).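 Also: z-score combines 667nm fluorescence intensity with signal-to-noise per printed compound spot.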 The following applies: COS7 cell lysate, fluorescence, higher = more signal.
Test [6] can be described thus: compound binding in COS7 lysate, probe aLAP1, primary screen, cell lysate, small-molecule microarray (AID 1124).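 Also: lysate comes from COS7 cells expressing LAP1 and is applied at 0.3 µg/mL; score merges spot fluorescence near 667 nm with signal-to-noise over triplicate slides.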 To be noted: probe aLAP1, fluorescence, higher = more signal.
A further test has as its system Sam68 (KHDRBS1). Kind of test: Sam68 small-molecule binders, primary screen, biochemical, small-molecule microarray, 635 nm fluorescence (AID 1125).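 Also: score merges 667 nm channel intensity with signal to noise over triplicate slides.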 To be noted: small-molecule microarray binding, higher = more signal.
Test [7] relates to Chordin-like protein 2 (CHRDL2). Kind of test: CHRDL2 small-molecule binders, primary screen, biochemical, small-molecule microarray, 635 nm fluorescence (AID 1126).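 Also: printed compound slides probed with Chrdl2 protein at 4 µg/mL for 1 h at 4 C; score merges 667 nm emission intensity with signal to noise over three replicate slides.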 The following applies: small-molecule microarray binding, fluorescence 635 nm; higher = more signal.
For test [8], the target named is Concanavalin-A (Canavalia ensiformis) (UniProt P02866). The experiment in a line: ConA small-molecule binders, primary screen, artefact control for SMM control protein annotation, biochemical, small-molecule microarray, Alexa647 label, 635 nm (AID 1127).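 Also: z combines 667 nm emission intensity with signal-to-noise across three replicate slides.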 To be noted: ConA-A647 binding fluorescence, higher = more signal.
Concanavalin-A (Canavalia ensiformis), sequence (P02866 whole entry, looked up): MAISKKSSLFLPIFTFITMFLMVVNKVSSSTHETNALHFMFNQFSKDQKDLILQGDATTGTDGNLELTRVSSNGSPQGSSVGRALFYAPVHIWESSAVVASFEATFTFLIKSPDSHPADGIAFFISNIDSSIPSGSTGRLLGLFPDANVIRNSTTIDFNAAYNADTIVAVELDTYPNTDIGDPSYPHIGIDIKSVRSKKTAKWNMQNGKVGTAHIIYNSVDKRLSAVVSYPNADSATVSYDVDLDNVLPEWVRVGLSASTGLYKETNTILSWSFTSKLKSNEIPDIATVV
Test [9] can be described thus: anti-His antibody binders, primary screen, artefact control for SMM control protein annotation, biochemical, small-molecule microarray, 635 nm fluorescence (AID 1128).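 Also: score merges feature fluorescence with signal-to-noise for each printed compound spot.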 The following applies: anti-His Alexa647 antibody binding, higher = more signal.
In test [10] the test system is Human papillomavirus type 1a E7 protein (residues 1-88). Kind of test: HPV1a E7 small-molecule binders, primary screen, biochemical, small-molecule microarray, residues 1-88, 635 nm (AID 1129). To be noted: small-molecule microarray binding, fluorescence 635 nm; higher = more signal.
The target of test [11] is Focal adhesion kinase 1 (Homo sapiens) (UniProt Q05397). The experiment in a line: small-molecule microarray binders of FAK, primary screen, biochemical, 635/667 nm fluorescence, BSA, DTT (AID 1130).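 Also: composite of spot emission at 667 nm and signal to noise over triplicate slides.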 The following applies: PTK2 binding, 635 nm fluorescence, higher = more signal.
Focal adhesion kinase 1 (Homo sapiens), sequence (Q05397 whole entry, looked up): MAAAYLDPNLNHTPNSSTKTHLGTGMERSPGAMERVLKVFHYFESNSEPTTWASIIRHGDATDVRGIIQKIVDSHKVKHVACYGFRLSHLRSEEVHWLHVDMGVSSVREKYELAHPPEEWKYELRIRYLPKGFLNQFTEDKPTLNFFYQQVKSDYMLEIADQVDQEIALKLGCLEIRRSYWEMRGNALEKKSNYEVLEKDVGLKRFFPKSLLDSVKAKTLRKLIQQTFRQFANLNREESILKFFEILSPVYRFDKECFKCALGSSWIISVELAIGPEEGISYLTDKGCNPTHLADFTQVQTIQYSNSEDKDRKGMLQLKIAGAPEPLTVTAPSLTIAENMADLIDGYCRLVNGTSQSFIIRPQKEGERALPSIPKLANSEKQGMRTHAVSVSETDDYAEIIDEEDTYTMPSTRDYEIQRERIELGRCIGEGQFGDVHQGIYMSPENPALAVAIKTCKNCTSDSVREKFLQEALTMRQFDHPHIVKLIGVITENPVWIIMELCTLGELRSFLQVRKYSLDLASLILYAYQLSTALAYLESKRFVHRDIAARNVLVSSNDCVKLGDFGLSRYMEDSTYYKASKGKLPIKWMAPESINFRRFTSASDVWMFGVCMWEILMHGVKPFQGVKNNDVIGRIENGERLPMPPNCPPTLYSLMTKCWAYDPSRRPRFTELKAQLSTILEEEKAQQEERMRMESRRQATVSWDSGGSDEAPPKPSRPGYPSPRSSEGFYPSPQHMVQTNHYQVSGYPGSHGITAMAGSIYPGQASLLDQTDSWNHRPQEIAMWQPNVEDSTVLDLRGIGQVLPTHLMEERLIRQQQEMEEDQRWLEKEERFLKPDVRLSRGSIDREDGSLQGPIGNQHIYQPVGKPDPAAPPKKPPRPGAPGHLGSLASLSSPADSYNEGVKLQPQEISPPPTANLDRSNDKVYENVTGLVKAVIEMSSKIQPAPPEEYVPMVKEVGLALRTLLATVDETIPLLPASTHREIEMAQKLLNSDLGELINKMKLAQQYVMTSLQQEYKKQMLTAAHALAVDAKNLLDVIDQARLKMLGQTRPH
Test [12] has as its system Fibrinogen (Alexa647-labelled). The experiment in a line: fibrinogen binders on compound microarrays, profiling panel, artefact control for SMM control-protein annotation, biochemical, small-molecule microarray, 635/667 nm fluorescence (AID 1131).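 Also: z-score merges 667 nm fluorescence with per-spot signal-to-noise over triplicate slides.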 The following applies: fibrinogen-A647 binding fluorescence, higher = more signal.
The target in test [13] is Follistatin (Homo sapiens) (UniProt P19883). The experiment in a line: follistatin binders on small-molecule microarrays, primary screen, biochemical, small-molecule microarray, 635/667 nm fluorescence (AID 1132). The following applies: FST binding, 635 nm fluorescence, higher = more signal.
Follistatin (Homo sapiens), sequence (P19883 whole entry, looked up): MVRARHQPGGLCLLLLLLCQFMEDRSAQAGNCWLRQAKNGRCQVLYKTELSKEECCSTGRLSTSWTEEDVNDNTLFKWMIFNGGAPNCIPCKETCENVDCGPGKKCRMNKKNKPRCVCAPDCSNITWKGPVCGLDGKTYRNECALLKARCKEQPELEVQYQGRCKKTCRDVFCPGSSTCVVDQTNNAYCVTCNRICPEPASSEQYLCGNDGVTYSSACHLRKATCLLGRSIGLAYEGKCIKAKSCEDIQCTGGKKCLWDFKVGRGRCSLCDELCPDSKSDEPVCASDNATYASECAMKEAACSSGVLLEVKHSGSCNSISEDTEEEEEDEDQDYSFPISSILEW
For test [14], the target named is Fibroblast growth factor 2 (Homo sapiens) (UniProt P09038). The experiment in a line: FGF2 binders on small-molecule microarrays, primary screen, biochemical, small-molecule microarray, 635/667 nm fluorescence (AID 1133). To be noted: small-molecule microarray binding, FGF2, fluorescence 635/667; higher = more signal.
Fibroblast growth factor 2 (Homo sapiens), sequence (P09038 whole entry, looked up): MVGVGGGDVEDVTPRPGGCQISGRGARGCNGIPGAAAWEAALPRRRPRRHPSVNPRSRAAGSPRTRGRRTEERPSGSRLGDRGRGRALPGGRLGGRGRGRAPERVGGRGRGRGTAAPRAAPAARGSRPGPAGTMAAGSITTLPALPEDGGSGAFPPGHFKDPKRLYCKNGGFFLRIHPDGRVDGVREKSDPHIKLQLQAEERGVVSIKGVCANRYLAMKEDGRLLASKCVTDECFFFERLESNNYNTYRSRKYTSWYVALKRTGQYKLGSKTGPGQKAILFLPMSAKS
Test [15] can be described thus: mitochondrial membrane potential change in A549 cells, profiling panel, cell-based, JC-1 fluorescence, basal, 24 h, 100 nL (AID 1138).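 Also: A549 lung adenocarcinoma cells under basal conditions with no added stimulus; test concentration not given here.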 The following applies: higher = more signal.
The subject of a further test is Lefty1. The experiment in a line: Lefty1 binders on small-molecule microarrays, primary screen, biochemical, small-molecule microarray, 635/667 nm fluorescence (AID 1139). The following applies: small-molecule microarray binding, fluorescence 635/667; higher = more signal.
Test [16] relates to wheat germ agglutinin (Triticum aestivum), Alexa647-labelled. The experiment in a line: wheat germ agglutinin binders on compound microarrays, profiling panel, artefact control for SMM control-protein annotation, biochemical, small-molecule microarray, 635/667 nm fluorescence (AID 1140).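 Also: score merges 667 nm feature emission with signal to noise over triplicate slides.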 The following applies: WGA-A647 binding, 635 nm fluorescence, higher = more signal.
In test [17] the target is Luciferin 4-monooxygenase (Photinus pyralis) (UniProt P08659). The experiment in a line: firefly luciferase enzyme inhibitors, primary screen, biochemical, luminescence, purified enzyme, 2006 set (AID 1141).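 Also: cell-free assay with purified firefly luciferase at 100 ng per well in PBS; test concentration not given here.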 To be noted: SteadyGlo luminescence, 30 min, higher = more signal, called active from +8 up or from −8 down.
Luciferin 4-monooxygenase (Photinus pyralis), sequence (P08659 whole entry, looked up): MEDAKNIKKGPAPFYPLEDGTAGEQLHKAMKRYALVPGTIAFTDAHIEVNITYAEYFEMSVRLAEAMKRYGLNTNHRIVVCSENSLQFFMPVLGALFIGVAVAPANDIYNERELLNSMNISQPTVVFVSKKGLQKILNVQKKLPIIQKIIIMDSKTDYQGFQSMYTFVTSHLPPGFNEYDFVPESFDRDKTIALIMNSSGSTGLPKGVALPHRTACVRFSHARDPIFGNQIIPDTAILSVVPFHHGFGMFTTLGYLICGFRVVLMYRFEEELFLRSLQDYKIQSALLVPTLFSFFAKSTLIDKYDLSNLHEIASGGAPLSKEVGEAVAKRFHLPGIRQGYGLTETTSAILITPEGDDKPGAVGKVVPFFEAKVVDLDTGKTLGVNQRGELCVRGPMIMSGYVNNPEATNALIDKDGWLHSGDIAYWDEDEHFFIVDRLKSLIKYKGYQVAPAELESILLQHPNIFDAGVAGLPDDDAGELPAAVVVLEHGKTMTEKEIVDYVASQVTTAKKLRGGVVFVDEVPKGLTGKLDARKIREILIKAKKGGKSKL

Active and inactive are the calls of the source.

Albumin (Bos taurus), sequence (P02769 whole entry, looked up): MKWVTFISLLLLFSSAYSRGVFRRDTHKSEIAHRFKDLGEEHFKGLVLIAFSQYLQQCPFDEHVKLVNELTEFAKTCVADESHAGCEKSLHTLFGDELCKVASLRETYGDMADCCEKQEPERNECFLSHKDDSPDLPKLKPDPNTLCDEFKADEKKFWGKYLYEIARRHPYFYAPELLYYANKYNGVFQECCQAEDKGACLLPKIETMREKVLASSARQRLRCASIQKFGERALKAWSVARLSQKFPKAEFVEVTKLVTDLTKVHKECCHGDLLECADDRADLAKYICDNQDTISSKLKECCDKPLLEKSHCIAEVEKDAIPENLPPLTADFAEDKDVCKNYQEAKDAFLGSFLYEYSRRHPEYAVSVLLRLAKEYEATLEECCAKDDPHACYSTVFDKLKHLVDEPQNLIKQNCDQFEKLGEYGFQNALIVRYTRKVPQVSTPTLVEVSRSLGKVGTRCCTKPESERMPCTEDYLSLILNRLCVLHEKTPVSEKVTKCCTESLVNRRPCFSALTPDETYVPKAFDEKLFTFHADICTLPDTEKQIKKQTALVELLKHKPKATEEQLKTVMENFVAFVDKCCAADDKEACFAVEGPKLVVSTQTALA

With `O=C1OCCC/C=C\[C@H]2OC34C=CCN(c5ccc6ccccc6c5)C(=O)[C@H]3N(CCO)C(=O)[C@@H]4C12` (stereo not given in full), the composite z-score with Albumin (Bos taurus) is -1.75; in [2], -0.355; in test [3], -0.213; in test [4], 0.959; in test [5] it was -0.237; in test [6] it was 1.48. The composite z-score in the test on Sam68 (KHDRBS1) is -0.359; in test [7], -2.13; in test [8], -1.39; in [9], -0.218; in test [10], -0.637; in test [11], -0.774. The composite z-score in [12] is -2.11; in test [13], -1.2; in test [14], -0.634; in the test on Lefty1, -1.22; in test [16], 1.13. Moreover, in test [1], the composite Z-score is 0.278 (inactive). Further, the z-score in test [15] was -0.817; in [17], 0.235 (inactive).

In the case of `CO[C@H]1O[C@H](CO)[C@@H](OC(=O)Nc2ccccc2)[C@H](OC(=O)c2cc3ccccc3[nH]2)[C@H]1OC(=O)c1cc2ccccc2[nH]1`, the composite z-score in the test with Albumin (Bos taurus) was 0.124; in [2], -0.0368; in test [3], -0.0166; in [4], 0.793; in [5] it was 0.68; in test [6] it was 0.94. Besides, the composite z-score in the test on Sam68 (KHDRBS1) was 0.396; in [7] it was 0.132; in test [8], 0.282; in test [9] it was 0.568; in [10], 0.181; in test [11] it was 0.353. Also, the composite z-score in test [12] is 0.475; in test [13], 1.13; in test [14], 1.61; in the test with Lefty1, 0.532; in test [16], 0.562. Moreover, the composite Z-score in test [1] was 1.12 (inactive). Further, the figures for the z-score in test [15] and in test [17] were 0.132 and -0.378 (inactive), respectively.

Turning to `COCCOC(=O)N1C(=O)[C@@]2(c3cc(C#CC4(O)CCCCCC4)ccc31)[C@H](C(=O)Nc1nc3ccccc3s1)[C@H]1C(=O)O[C@H](c3ccccc3)[C@H](c3ccccc3)N1[C@@H]2c1ccc(O)cc1`, the composite z-score was 0.25 in the test with Albumin (Bos taurus); 0.188 in [2]; -0.088 in [3]; 0.303 in [4]; 1.59 in test [5]; 0.713 in [6]. The composite z-score in the test with Sam68 (KHDRBS1) came to 1.3; in test [7], 0.626; in test [8], 1.18; in test [9] it was 1.89; in [10] it was 1.24; in [11] it was 0.783. Also, the composite z-score in [12] was found to be 0.942; in test [13], 1.28; in test [14], 1.06; in the test with Lefty1, 1.15; in [16], 0.275. Besides, the composite Z-score in test [1] was 0.56 (inactive). Also, the values for the z-score in test [15] and in test [17] were -1.14 and -0.557 (inactive), respectively.

As for `CCOC(=O)C[C@H]1[C@H](OC(=O)c2cc3ccccc3oc2=O)[C@@H](NC(=O)CC(C)C)c2cc(OCCCO)ccc2N1C(=O)c1ccc2ccccc2n1`, the composite z-score in the test with Albumin (Bos taurus) is 0.42; in [2], 0.191; in test [3], -0.237; in [4] it was 0.43; in test [5], 1.04; in test [6], 0.102. In addition, the composite z-score in the test on Sam68 (KHDRBS1) turned out to be 1.26; in test [7], 0.324; in test [8] it was 0.625; in test [9], 0.672; in [10], 0.686; in [11] it was 0.223. For the same molecule, the composite z-score in [12] is 0.807; in test [13], 1.03; in test [14] it was 1.51; in the test with Lefty1, 0.903; in test [16] it was 0.0235. Moreover, in [1], the composite Z-score was -0.077 (inactive). In addition, the z-score in test [15] is -0.551; in test [17] it was 0.425 (inactive).

As for `C=CCNC(=O)[C@@H]1[C@H]2C(=O)O[C@H](c3ccccc3)[C@H](c3ccccc3)N2[C@H](c2ccccc2OCCO)[C@@]12C(=O)Nc1ccc(C#CCCO)cc12`, the composite z-score with Albumin (Bos taurus) was -0.162; in [2], -0.0302; in test [3], -0.147; in test [4] it was 0.675; in test [5] it was 0.71; in [6], 0.452. Also, the composite z-score in the test with Sam68 (KHDRBS1) was 0.826; in test [7], 1.13; in test [8], 1.15; in test [9], 0.169; in [10], 0.723; in test [11], 0.415. Further, the composite z-score in test [12] worked out at 0.862; in test [13], 1.43; in test [14], 1.62; in the test with Lefty1, 1.32; in [16], 0.5. The composite Z-score in test [1] was -0.433 (inactive). Also, the z-score is 0.861 in [15] and 0.467 (inactive) in [17].
